Measured values published in PubChem BioAssay (NCATS).
Several values for one entry are separate records, joined by “and”; a condition that tells them apart may be missing. Equal entries are not always repeated. Unmarked numbers belong to inactive results. Results filed as inconclusive are left out. Where a call stands in place of a potency, no number is given. Activity calls are given as the source filed them. Unless noted, the call rests on the fitted dose curve; in most records, active means well fitted curve in either direction with a large enough effect (not every such curve was filed as active); inconclusive means small, poorly fitted or top-dose-only effect, or another doubt; inactive means flat fitted curve, though single readings scatter.

How the values were obtained:
[1] = AP1 Signaling Pathway (AID 357);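 further: ME-180 reporter cells stimulated with EGF at its EC50 level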
Outline: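 Cells are seeded overnight, exposed to compound titrations and an EC50 level of EGF for 5 hours at 37 °C, then loaded with CCF4 dye for 2.5 hours. Beta-lactamase activity under the AP-1 element is read as a blue/green ratio.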

[2] = target: Cytochrome P450 1A2 (Homo sapiens) (UniProt P05177); assay: p450-cyp1a2 (AID 410; calls by dose curve; further: potency means the concentration at half of the fitted maximal effect)
Outline: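 O-Demethylation of luciferin 6' methyl ether by human CYP1A2 is monitored as luciferase luminescence. Substrate sits at Km (100uM); enzyme is 20nM. Values are scaled to 57 uM furafylline as maximal inhibition.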

[3] = NFAT Signaling Pathway (AID 444); details: Jurkat NFAT-bla M1, carbachol, beta-lactamase ratio, 5 h;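 further: carbachol stimulus at about its EC50 of 1 µM final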
Outline: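 Read-out: CCF4 FRET ratio (460 nm/530 nm) after 1 h RT dye loading, used for %activity and AC50 from titration series. Cells: Jurkat NFAT-β-lactamase/M1 line, treated with compound plus 1 uM carbachol for 5 h, 37 °C.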

[4] = Stat Signaling Pathway (AID 446);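 further: ME-180 cervical cancer cells given 40 pM IL-6 alongside compound; SIE-controlled beta-lactamase reporter measured as 460/530 nm FRET emission ratio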
Outline: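 Overnight-plated ME-180 cells bearing a STAT Inducible Element beta-lactamase reporter; 5 h co-exposure to compound and 40 pM IL-6; values normalized to 300 pM IL-6 and 125 nM JAK inhibitor controls.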

[5] = target: Glucocorticoid receptor (Homo sapiens) (UniProt P04150); assay: GR-EFC Redistribution (AID 451; calls by dose curve; further: potency means the concentration at half of the fitted maximal effect); details: CHO-K1 GR-EFC translocation, beta-gal luminescence, 2 h
Outline: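 Translocation of GR-ED fusion to nuclear EA restores b-gal, read by luminescence after 1 h room-temperature detection. Engineered CHO-K1 biosensor cells, 1,000/well, exposed 2 h at 37 C to titrations up to 46 uM final.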

[6] = target: Mitogen-activated protein kinase 10 (Mus musculus) (UniProt Q61831); assay: JNK3 AlphaScreen Assay (AID 530);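 further: kinase came from lysate of stimulated human HepG2 cells; signal reports phosphorylation of biotinylated GST-cJun 1-79 at Ser73 with 10 µM ATP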
Outline: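 qHTS titrations with 15 min compound pre-incubation before adding ATP (10 uM final). Read-out: AlphaScreen of Ser73-phosphorylated biotin-GST-cJun using HepG2 lysate JNK3 activated by IL-1β and TNFα.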

[7] = Cell Viability - BJ (AID 421; calls by dose curve;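 further: potency means the concentration at half of the fitted maximal effect; cells exposed to compound for 40 hours at 37 °C before readout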); details: BJ fibroblast viability, qHTS
Outline: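 Quantitative HTS: ATP depletion in BJ cells after 40 hr compound exposure in complete culture medium, detected with CellTiter-Glo; AC50 from standard Hill fits.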

[8] = Cell Viability - Jurkat (AID 426;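 active means dose-dependent loss of cell ATP signal giving a full or clear fitted curve, ranked by lower potency value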;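 further: potency means the concentration at half of the fitted maximal effect; cells exposed to compound for 40 hours at 37 °C before ATP read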); details: qHTS
Outline: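 Cells of the human T-cell leukemia line Jurkat (E6-1) are seeded at 5000 per well, treated with compound across a concentration range for 40 hours at 37 °C, then lysed with CellTiter-Glo; luminescence reports ATP.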

[9] = Cell Viability - Hek293 (AID 427;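 active means compounds whose dose-response curve shows a full or clear partial loss of cell viability, called from curve shape rather than a numeric limit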;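 further: potency means the concentration at half of the fitted maximal effect; cells exposed to compound for 40 hours at 37 °C before reading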); details: qHTS
Outline: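 AC50 values derive from Hill-modelled concentration-response of ATP-based luminescence, normalized between DMSO-only and 100 uM tamoxifen controls. Cells were exposed in complete culture medium for 40 hr at 37 °C before detection.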

[10] = Cell Viability - HepG2 (AID 433; calls by dose curve;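 further: potency means the concentration at half of the fitted maximal effect; potency for ATP loss meaning cytotoxicity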); details: qHTS
Outline: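 Read-out is luciferase-based quantitation of cellular ATP as a measure of viable HepG2 cells after 40 h treatment at 37 °C. Signal decrease is scaled between DMSO-only and 100 uM tamoxifen controls, with AC50 fitted by the Hill equation.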

[11] = Cell Viability - MRC5 (AID 434; calls by dose curve;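 further: potency means the concentration at half of the fitted maximal effect; potency reflects cytotoxicity seen as loss of intracellular ATP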); details: MRC5 lung fibroblast viability, qHTS
Outline: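 AC50 values come from Hill-equation fits of intracellular ATP loss, measured by CellTiter-Glo luminescence. Normal lung fibroblasts (MRC5) had 40 hr compound treatment at 37 C, normalized between DMSO and 100 uM tamoxifen.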

[12] = Cell Viability - SK-N-SH (AID 435; calls by dose curve;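 further: potency means the concentration at half of the fitted maximal effect; compound exposure lasted 40 h at 37 °C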); details: SK-N-SH neuroblastoma cell viability qHTS
Outline: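 Luminescent ATP signal served as the viability read-out after 40 hours of compound treatment of human neuroblastoma SK-N-SH cells. Concentration-response data, scaled between DMSO and 100 uM tamoxifen, gave AC50 values by standard Hill modeling.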

[13] = Cell Viability - N2a (AID 540; active means well fitted curve in the direction sought with a large enough effect; an effect the other way counts as inactive or inconclusive;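 further: cells exposed to compound for 40 h at 37 °C; nearly all actives have a fitted effect of over 45% in size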); details: N2a mouse neuroblastoma cell viability; at 92.2 µM (top of the series)
Outline: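 Cytotoxicity was scored as loss of cellular ATP in N2a cells, a mouse neuroblastoma line. Compounds are applied in a qHTS concentration series for 40 hr at 37 °C.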

[14] = Cell Viability - NIH 3T3 (AID 541; active means well fitted curve in the direction sought with a large enough effect; an effect the other way counts as inactive or inconclusive; further: nearly all actives have a fitted effect of over 25% in size)
Outline: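 Cells seeded at 1000/well, rested 5 hr at 37 °C, then dosed and incubated 40 hr at 37 °C. CellTiter-Glo added, 20 min room temperature, luminescence read. AC50 by Hill fit.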

[15] = Cell Viability - HUV-EC-C (AID 542; active means well fitted curve in the direction sought with a large enough effect; an effect the other way counts as inactive or inconclusive; further: nearly all actives have a fitted effect of over 35% in size)
Outline: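 Cells were seeded at 1000 per well and incubated 5 hr at 37 °C before compound addition. After 40 hr at 37 °C, CellTiter-Glo reagent was added for 20 min and luminescence read. AC50 values came from Hill-equation modelling.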

[16] = Cell Viability - H-4-II-E (AID 543; active means well fitted curve in the direction sought with a large enough effect; an effect the other way counts as inactive or inconclusive; further: nearly all actives have a fitted effect of over 35% in size)
Outline: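 Cells seeded at 1500 per well and rested 5 hr; compounds added; 40 hr incubation at 37 °C; CellTiter-Glo added, 20 min at room temperature; luminescence read. Hill-equation fits gave AC50.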

[17] = Cell Viability - Renal Proximal Tubule (AID 545; active means well fitted curve in the direction sought with a large enough effect; an effect the other way counts as inactive or inconclusive; further: nearly all actives have a fitted effect of over 40% in size)
Outline: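 Luminescent ATP signal (CellTiter-Glo) served as the viability read-out after 40 hr compound exposure of freshly isolated rat proximal tubule cells at 37 °C. Concentration-dependent ATP loss was fitted with the Hill equation to give AC50.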

[18] = Cell Viability - Mesenchymal (AID 546; active means well fitted curve in the direction sought with a large enough effect; an effect the other way counts as inactive or inconclusive;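 further: cells exposed to compound for 40 hours before reading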); details: mesenchymal cells viability, qHTS; at 91.7 µM (top of the series)
Outline: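 CellTiter-Glo luminescence (intracellular ATP, 20 min room temperature) after 40 hr compound exposure at 37 °C of 1000 glomerulus-derived human kidney mesenchymal cells/well; AC50 values obtained by fitting qHTS concentration-response data to the Hill equation.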

Cytochrome P450 1A2 (Homo sapiens), sequence (P05177 whole entry, looked up): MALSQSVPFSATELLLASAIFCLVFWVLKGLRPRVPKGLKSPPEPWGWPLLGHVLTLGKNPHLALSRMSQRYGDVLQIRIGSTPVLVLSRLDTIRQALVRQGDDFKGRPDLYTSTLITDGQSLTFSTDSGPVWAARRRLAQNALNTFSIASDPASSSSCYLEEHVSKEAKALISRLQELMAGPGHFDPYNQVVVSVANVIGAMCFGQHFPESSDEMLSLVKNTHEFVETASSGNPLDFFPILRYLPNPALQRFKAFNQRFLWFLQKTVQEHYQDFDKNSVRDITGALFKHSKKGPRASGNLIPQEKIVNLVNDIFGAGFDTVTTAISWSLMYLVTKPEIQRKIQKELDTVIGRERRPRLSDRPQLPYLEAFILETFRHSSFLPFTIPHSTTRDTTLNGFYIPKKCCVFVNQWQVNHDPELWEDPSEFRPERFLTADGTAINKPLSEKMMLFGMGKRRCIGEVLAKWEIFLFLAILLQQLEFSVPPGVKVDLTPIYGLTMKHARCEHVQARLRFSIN
Glucocorticoid receptor (Homo sapiens), sequence (P04150 whole entry, looked up, the tested form may be a part): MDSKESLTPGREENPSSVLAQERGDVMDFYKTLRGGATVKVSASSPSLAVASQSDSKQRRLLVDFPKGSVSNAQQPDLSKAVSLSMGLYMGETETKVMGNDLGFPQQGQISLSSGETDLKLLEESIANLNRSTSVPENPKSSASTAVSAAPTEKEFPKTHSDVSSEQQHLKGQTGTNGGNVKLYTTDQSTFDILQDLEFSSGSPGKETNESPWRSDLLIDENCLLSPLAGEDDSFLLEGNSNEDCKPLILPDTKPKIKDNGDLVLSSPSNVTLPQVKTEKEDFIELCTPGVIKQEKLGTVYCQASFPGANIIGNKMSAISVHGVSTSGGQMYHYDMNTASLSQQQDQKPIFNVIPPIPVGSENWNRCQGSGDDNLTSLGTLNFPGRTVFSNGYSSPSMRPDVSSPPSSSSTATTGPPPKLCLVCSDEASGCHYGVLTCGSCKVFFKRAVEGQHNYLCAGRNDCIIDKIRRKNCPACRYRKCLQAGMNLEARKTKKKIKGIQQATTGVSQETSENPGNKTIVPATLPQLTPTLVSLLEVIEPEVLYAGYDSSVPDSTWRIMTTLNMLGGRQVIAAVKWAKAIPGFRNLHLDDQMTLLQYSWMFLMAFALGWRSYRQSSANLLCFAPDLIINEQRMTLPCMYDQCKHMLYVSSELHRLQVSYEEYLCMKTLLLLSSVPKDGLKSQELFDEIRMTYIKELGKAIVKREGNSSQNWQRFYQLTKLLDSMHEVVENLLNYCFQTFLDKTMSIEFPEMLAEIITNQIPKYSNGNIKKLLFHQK

Compound: CC1(C)S[C@@H]2[C@H](NC(=O)[C@@H](NC(=O)N3CCNC3=O)c3ccccc3)C(=O)N2[C@H]1C(=O)O
- outcome [1]: inactive
- Potency [2]: inactive
- activity change, negative = inhibition ([3]; at 17.2 µM (top of the series)): -13.7%
- outcome [4]: inactive
- Potency [5]: > 20.6 µM
- outcome [6]: inactive

Compound: CC(=O)OCC(=O)[C@@]12OC3(CCCC3)O[C@@H]1C[C@H]1[C@@H]3CCC4=CC(=O)C=C[C@]4(C)[C@@]3(F)[C@@H](O)C[C@@]12C
- outcome [1]: inactive
- outcome [4]: inactive

Compound: Cc1cc(C(=O)NNCc2ccccc2)no1
- outcome [1]: inactive
- Potency [2]: 12.6 µM (active)
- activity change, negative = inhibition ([3]; at 17.2 µM (top of the series)): 11.8%
- outcome [4]: inactive
- Potency [5]: > 20.6 µM
- outcome [6]: inactive

Compound: CCCC(=O)O[C@]1(C(=O)COC(C)=O)CC[C@H]2[C@@H]3C[C@H](F)C4=CC(=O)C=C[C@]4(C)[C@@]3(F)[C@@H](O)C[C@@]21C
- outcome [1]: inactive
- activity change, negative = inhibition ([3]; at 17.2 µM (top of the series)): -29.7%
- outcome [4]: inactive

Compound: O=C1CSC2(CCN(CCCN3c4ccccc4Sc4ccc(Cl)cc43)CC2)N1
- outcome [1]: inactive
- Potency [2]: 3.16 µM (active)
- outcome [4]: inactive
- Potency [5]: > 9.22 µM
- activity change, negative = inhibition [6]: -6.21% [at 11.4 µM]

Compound: COC(=O)CCC(=O)CN
- outcome [1]: inactive
- outcome [4]: inactive

Compound: CN1Cc2c(N)cccc2C(c2ccccc2)C1 (configuration not stated)
- outcome [1]: inactive

Compound: CC[N+](C)(C)Cc1ccccc1Br
- outcome [1]: inactive
- activity change, negative = inhibition ([3]; at 17.2 µM (top of the series)): -8.6%
- activity change, negative = inhibition ([3]; at 38 µM (top of the series)): -11%
- outcome [4]: inactive
- Potency [5]: > 46 µM and > 20.6 µM
- outcome [6]: inactive

Compound: CC1(C)S[C@@H]2[C@H](NC(=O)Cc3ccccc3)C(=O)N2[C@H]1C(=O)O
- outcome [1]: inactive
- activity change, negative = inhibition ([3]; at 17.2 µM (top of the series)): -9.19% and 5.43%
- outcome [4]: inactive
- Potency [5]: > 20.6 µM
- outcome [6]: inactive

Compound: CCOc1ccc2c(c1)C(C)=CC(C)(C)N2
- outcome [1]: inactive
- Potency [2]: 5.01 µM (active)
- Potency [7]: > 92 µM
- Potency [8]: > 92 µM
- Potency [9]: > 92 µM
- Potency [10]: > 92 µM
- Potency [11]: > 92 µM
- Potency [12]: > 92 µM
- activity change, negative = inhibition ([3]; at 17.2 µM (top of the series)): 4.3%
- outcome [4]: inactive
- outcome [6]: inactive
- activity change, negative = cytotoxicity [13]: -9.52%
- outcome [14]: inactive
- Potency [15]: inactive
- Potency [16]: inactive
- outcome [17]: inactive
- activity change, negative = cytotoxicity [18]: 9.89%

Compound: Cc1c(C)c2c(c(C)c1O)CC[C@@](C)(CCC[C@@H](C)CCC[C@@H](C)CCCC(C)C)O2
- outcome [1]: inactive
- Potency [2]: inactive
- activity change, negative = inhibition ([3]; at 17.2 µM (top of the series)): -1.66%
- outcome [4]: inactive
- Potency [5]: > 20.6 µM

Compound: Nc1c(Br)cc(Br)cc1CNC1CCC(O)CC1 (configuration not stated)
- outcome [1]: inactive
- activity change, negative = inhibition ([3]; at 17.2 µM (top of the series)): 0.0265%
- outcome [4]: inactive
- Potency [5]: > 20.6 µM
- outcome [6]: inactive

Compound: CCCC(=O)Nc1ncnc2c1ncn2[C@@H]1O[C@@H]2COP(=O)(O)O[C@H]2[C@H]1OC(=O)CCC
- outcome [1]: inactive
- activity change, negative = inhibition ([3]; at 17.2 µM (top of the series)): -26.8%
- outcome [4]: inactive
- Potency [5]: > 46 µM
- outcome [6]: inactive

Compound: Cc1onc(-c2ccccc2)c1C(=O)N[C@@H]1C(=O)N2[C@@H]1SC(C)(C)[C@@H]2C(=O)O
- outcome [1]: inactive
- activity change, negative = inhibition ([3]; at 17.2 µM (top of the series)): 24.2%
- outcome [4]: inactive

Compound: COc1ccc(CCNC[C@H](O)c2ccc(O)cc2)cc1OC
- outcome [1]: inactive
- Potency [2]: inactive
- activity change, negative = inhibition ([3]; at 38 µM (top of the series)): -28.1%
- outcome [4]: inactive
- Potency [5]: > 46 µM
- outcome [6]: inactive
